Measurements published in PubChem BioAssay (EPA / NIEHS).
The source made the active and inactive calls. How the source made its calls: active means hit-call score of the fitted dose curve at least 0.9, where 1 is the maximum; inactive means score below 0.9.

Tests used:
[1] = ATG_ISRE_CIS: Attagene CIS-FACTORIAL HepG2 Assay for human Interferon Regulatory Factor 1 (IRF1) binding to an Interferon-Stimulated Response Element (ISRE) (AID 2282948); settings: HepG2 ISRE cis-reporter (Attagene), mRNA transcription readout; actives raise or lower the signal
In short: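 Read-out: fluorescent RT-PCR products resolved by capillary electrophoresis, reporting endogenous transcription factor activity via ISRE-driven reporter mRNA in transfected HepG2 cells dosed for 24 h; gain or loss fitted relative to DMSO.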

[2] = ATG_M_32_CIS: Attagene CIS-FACTORIAL HepG2 Assay for M32 Transcription Factor (Internal Marker) (AID 2282949); settings: HepG2 Attagene cis-factorial M32 reporter, mRNA; actives raise or lower the signal;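 further: background control marker of the multiplexed CIS panel rather than a real target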
In short: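 Transient MRTU transfection of HepG2; 24 h compound treatment; TriZol RNA, oligo(dT) RT, reporter PCR, 6-FAM primer extension, HpaI cut, CE. Gain/loss of signal vs DMSO.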

[3] = ATG_M_06_CIS: Attagene CIS-FACTORIAL HepG2 Assay for M06 Transcription Factor (Internal Marker) (AID 2282950); settings: HepG2 Attagene CIS-FACTORIAL M06 internal marker reporter; actives raise or lower the signal
In short: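 One of many multiplexed endpoints: HepG2 reporter mRNA after 24 h dosing, detected by RT-PCR and capillary electrophoresis fluorescence; gain or loss of signal analysed against DMSO.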

[4] = molecular target: Hepatocyte nuclear factor 6 (Homo sapiens) (UniProt Q9UBC0); assay: ATG_HNF6_CIS: Attagene CIS-FACTORIAL HepG2 Assay for human Hepatocyte Nuclear Factor 6 (HNF6) (AID 2282952); settings: HepG2 Attagene cis-factorial HNF6 reporter transcription; actives raise or lower the signal
Hepatocyte nuclear factor 6 (Homo sapiens), sequence (Q9UBC0 whole entry, looked up): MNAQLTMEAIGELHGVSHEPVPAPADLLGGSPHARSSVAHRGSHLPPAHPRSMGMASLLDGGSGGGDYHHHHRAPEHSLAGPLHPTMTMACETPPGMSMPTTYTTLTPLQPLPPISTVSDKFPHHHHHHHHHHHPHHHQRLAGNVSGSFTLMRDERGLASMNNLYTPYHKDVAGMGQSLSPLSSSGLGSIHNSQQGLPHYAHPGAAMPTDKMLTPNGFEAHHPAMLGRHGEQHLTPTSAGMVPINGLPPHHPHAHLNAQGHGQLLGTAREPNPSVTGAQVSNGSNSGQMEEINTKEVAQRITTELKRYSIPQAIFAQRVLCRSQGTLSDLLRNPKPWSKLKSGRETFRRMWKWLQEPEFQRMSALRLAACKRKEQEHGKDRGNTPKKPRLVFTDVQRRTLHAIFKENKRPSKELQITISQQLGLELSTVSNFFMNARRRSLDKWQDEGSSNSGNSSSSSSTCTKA
In short: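 Endogenous transcription factor activity in human HepG2 liver cells was captured through cis-regulated reporter constructs. After 24 h treatment, reporter mRNA was measured by RT-PCR with capillary electrophoresis, and activity was fitted in both directions relative to DMSO.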

[5] = molecular target: Heat shock factor protein 1 (Homo sapiens) (UniProt Q00613); assay: ATG_HSE_CIS: Attagene CIS-FACTORIAL HepG2 Assay for human Heat Shock Transcription Factor 1 (HSE) (AID 2282953); settings: HepG2 HSE cis-reporter, Attagene RNA transcription; actives raise or lower the signal
Heat shock factor protein 1 (Homo sapiens), sequence (Q00613 whole entry, looked up): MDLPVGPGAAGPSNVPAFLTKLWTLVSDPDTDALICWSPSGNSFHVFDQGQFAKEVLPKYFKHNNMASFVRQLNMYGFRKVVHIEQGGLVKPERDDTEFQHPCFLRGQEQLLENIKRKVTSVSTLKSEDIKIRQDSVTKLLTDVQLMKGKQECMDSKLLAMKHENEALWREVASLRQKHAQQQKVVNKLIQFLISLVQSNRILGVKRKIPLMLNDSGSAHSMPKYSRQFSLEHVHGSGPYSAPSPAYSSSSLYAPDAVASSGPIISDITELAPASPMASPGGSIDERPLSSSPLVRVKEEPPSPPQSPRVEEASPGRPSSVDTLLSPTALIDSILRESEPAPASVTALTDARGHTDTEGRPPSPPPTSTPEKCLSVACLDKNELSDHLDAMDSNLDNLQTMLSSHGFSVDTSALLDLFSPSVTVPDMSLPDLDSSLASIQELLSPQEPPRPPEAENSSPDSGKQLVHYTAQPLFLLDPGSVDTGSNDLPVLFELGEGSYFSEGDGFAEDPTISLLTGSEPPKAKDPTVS
In short: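 Using HepG2 with transfected cis-driven reporter constructs, compound effects on endogenous factor activity are scored as reporter mRNA change at 24 h. Detection: RT-PCR, HpaI digestion, capillary electrophoresis; bidirectional fitting to DMSO.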

[6] = ATG_MRE_CIS: Attagene CIS-FACTORIAL HepG2 Assay for human Metal Responsive Element (MRE) (AID 2282954); settings: HepG2 MRE cis-reporter transcription, Attagene multiplex; actives raise or lower the signal
In short: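 Multiplexed cis-reporter assay in human HepG2 liver cells, 24 h incubation with test chemical. Reporter transcripts measured by RT-PCR and capillary electrophoresis; values from bidirectional curve fitting versus DMSO.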

[7] = ATG_PBREM_CIS: Attagene CIS-FACTORIAL HepG2 Assay for human Phenobarbital-responsive Enhancer Module (PBREM) (AID 2282955); settings: HepG2 PBREM cis-reporter, Attagene multiplexed transcription; actives raise or lower the signal
In short: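 HepG2 cells transiently transfected with multiple cis-regulated reporter transcription units; endogenous factor activity at the PBREM element measured as reporter mRNA 24 h after dosing, via RT-PCR and capillary electrophoresis of fluorescent fragments; bidirectional fitting versus DMSO.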

[8] = molecular target: Paired box protein Pax-6 (Homo sapiens) (UniProt P26367); assay: ATG_Pax6_CIS: Attagene CIS-FACTORIAL HepG2 Assay for human Paired Box 6 (PAX6) (AID 2282956); settings: HepG2 CIS-FACTORIAL PAX6 reporter transcription, RNA readout; actives raise or lower the signal
Paired box protein Pax-6 (Homo sapiens), sequence (P26367 whole entry, looked up): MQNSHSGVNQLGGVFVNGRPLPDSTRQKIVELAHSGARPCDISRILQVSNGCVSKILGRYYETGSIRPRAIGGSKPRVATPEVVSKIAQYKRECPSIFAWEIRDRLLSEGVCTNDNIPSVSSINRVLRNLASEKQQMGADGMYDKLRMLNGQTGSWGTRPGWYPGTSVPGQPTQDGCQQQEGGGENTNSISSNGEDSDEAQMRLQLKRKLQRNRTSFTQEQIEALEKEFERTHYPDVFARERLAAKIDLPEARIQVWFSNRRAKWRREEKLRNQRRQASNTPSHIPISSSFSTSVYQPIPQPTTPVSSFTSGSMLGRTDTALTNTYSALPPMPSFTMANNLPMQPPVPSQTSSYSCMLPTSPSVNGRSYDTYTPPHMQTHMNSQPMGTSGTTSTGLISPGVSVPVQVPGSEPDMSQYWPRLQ
In short: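 Readout: reporter transcript fluorescence after RT-PCR and capillary electrophoresis. Cells: HepG2, transiently transfected with cis-regulated MRTUs. Exposure 24 h. Gain or loss of signal fitted bidirectionally relative to DMSO.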

[9] = ATG_PXRE_CIS: Attagene CIS-FACTORIAL HepG2 Assay for human Pregnane X Receptor Element (PXRE) (AID 2282957); settings: HepG2 Attagene CIS-FACTORIAL PXRE reporter, mRNA; actives raise or lower the signal
In short: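 Endogenous transcription factor activity in HepG2 was gauged through induction of reporter mRNA driven by a cis-regulating promoter element, sampled 24 h post-treatment. Activity was fitted in both directions against DMSO negative control.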

[10] = ATG_PPRE_CIS: Attagene CIS-FACTORIAL HepG2 Assay for human Peroxisome Proliferator-activated Response Element (PPRE) (AID 2282958); settings: HepG2 PPRE cis-element reporter, Attagene transcription factor profiling; actives raise or lower the signal
In short: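 HepG2 cells transiently transfected with multiplexed cis-element reporter units measure endogenous transcription factor activity. After 24 h compound exposure, reporter mRNA is quantified by RT-PCR, 6-FAM labeling, HpaI digestion and capillary electrophoresis; bidirectional fits are made against DMSO baseline.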

[11] = ATG_RORE_CIS: Attagene CIS-FACTORIAL HepG2 Assay for human RAR-related Orphan Receptor Element (RORE) (AID 2282959); settings: HepG2 Attagene cis-factorial RORE reporter, mRNA; actives raise or lower the signal
In short: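 HepG2 cells transiently transfected with multiple cis-element reporter transcription units, exposed to chemical for 24 h. Reporter mRNA quantified by RT-PCR, 6-FAM primer-extension labeling, HpaI digestion and capillary electrophoresis; bidirectional fit versus DMSO baseline.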

[12] = ATG_Sox_CIS: Attagene CIS-FACTORIAL HepG2 Assay for human SRY-box transcription factor (SOX) (AID 2282960); settings: HepG2 Attagene cis-factorial SOX reporter, mRNA; actives raise or lower the signal
In short: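 HepG2 cells transiently transfected with cis-element-driven multiple reporter transcription units, dosed 24 h; reporter mRNA measured by RT-PCR, FAM labelling, HpaI digestion and capillary electrophoresis. Bidirectional fit versus DMSO baseline.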

[13] = molecular target: Transcription factor Sp1 (Homo sapiens) (UniProt P08047); assay: ATG_Sp1_CIS: Attagene CIS-FACTORIAL HepG2 Assay for human Specificity Protein 1 (Sp1) (AID 2282961); settings: HepG2 Sp1 cis-reporter transcription, actives raise or lower the signal
Transcription factor Sp1 (Homo sapiens), sequence (P08047 whole entry, looked up): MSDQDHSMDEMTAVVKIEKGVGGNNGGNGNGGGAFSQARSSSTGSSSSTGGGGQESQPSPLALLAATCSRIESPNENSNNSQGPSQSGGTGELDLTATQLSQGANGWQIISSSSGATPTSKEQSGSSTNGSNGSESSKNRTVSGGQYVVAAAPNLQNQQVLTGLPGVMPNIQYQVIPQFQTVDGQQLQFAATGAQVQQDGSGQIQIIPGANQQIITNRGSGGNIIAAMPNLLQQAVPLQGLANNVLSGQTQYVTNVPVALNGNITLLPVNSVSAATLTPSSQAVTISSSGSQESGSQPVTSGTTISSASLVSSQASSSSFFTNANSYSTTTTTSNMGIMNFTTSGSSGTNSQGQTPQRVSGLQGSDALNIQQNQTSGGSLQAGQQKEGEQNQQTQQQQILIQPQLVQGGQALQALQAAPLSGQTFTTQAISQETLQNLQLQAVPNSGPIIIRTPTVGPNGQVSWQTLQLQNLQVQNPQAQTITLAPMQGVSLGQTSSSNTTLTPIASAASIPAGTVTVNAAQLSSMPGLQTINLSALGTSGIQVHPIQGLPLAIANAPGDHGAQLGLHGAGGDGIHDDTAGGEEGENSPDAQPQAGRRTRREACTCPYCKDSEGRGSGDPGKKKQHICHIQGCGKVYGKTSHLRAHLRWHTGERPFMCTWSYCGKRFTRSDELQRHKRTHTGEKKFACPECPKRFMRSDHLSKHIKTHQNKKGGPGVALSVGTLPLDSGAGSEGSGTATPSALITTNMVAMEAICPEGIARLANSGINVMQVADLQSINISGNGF
In short: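 HepG2 cells transiently transfected with multiple reporter transcription units driven by cis-regulatory elements; Sp1-responsive reporter mRNA measured 24 h after dosing by RT-PCR and capillary electrophoresis fluorescence, fitted bidirectionally against DMSO baseline.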

[14] = ATG_SREBP_CIS: Attagene CIS-FACTORIAL HepG2 Assay for human Sterol Regulatory Element Binding (SREBP) (AID 2282962); settings: HepG2 Attagene cis-factorial SREBP reporter, mRNA; actives raise or lower the signal
In short: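 Readout: fluorescent reporter-transcript peaks resolved by capillary electrophoresis after RT-PCR. Cells were human HepG2 carrying transfected cis-promoter reporter constructs, dosed for 24 h. Gain or loss of signal was fitted against DMSO controls.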

[15] = molecular target: Signal transducer and activator of transcription 3 (Homo sapiens) (UniProt P40763); assay: ATG_STAT3_CIS: Attagene CIS-FACTORIAL HepG2 Assay for human Signal Transducer and Activator of Transcription 3 (STAT3) (AID 2282963); settings: HepG2, Attagene cis-factorial STAT3 reporter transcription; actives raise or lower the signal
Signal transducer and activator of transcription 3 (Homo sapiens), sequence (P40763 whole entry, looked up): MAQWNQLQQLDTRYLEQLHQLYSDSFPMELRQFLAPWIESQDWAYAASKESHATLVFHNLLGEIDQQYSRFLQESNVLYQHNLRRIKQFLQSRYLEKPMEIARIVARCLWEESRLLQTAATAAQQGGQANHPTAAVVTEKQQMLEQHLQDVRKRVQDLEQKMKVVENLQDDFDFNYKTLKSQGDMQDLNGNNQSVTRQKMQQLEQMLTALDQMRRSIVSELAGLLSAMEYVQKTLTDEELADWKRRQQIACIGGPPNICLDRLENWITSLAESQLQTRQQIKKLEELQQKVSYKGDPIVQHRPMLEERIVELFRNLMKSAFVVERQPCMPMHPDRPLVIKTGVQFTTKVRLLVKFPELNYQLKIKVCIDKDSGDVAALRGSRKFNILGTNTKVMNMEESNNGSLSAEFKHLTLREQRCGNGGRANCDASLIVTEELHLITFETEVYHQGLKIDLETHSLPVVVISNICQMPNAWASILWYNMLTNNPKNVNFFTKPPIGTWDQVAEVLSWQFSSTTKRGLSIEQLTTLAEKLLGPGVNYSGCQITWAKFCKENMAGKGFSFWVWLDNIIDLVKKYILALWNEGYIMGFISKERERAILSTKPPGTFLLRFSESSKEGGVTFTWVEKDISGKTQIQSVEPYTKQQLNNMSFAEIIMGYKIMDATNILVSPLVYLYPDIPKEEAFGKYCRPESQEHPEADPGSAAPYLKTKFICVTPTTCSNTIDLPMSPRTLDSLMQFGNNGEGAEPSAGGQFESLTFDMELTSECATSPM
In short: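 Cis-factorial format: endogenous transcription factors in HepG2 drive transfected reporter units. After 24 h treatment, reporter RNA was reverse-transcribed, amplified, FAM-labelled and HpaI-digested before CE analysis; activity scored in both directions against DMSO.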

[16] = ATG_TA_CIS: Attagene CIS-FACTORIAL HepG2 Assay for human TA Basal Promoter (AID 2282964); settings: HepG2 Attagene CIS-factorial TA basal promoter reporter; actives raise or lower the signal
In short: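 Transient MRTU transfection of HepG2 preceded 24 h compound exposure. Reporter mRNA levels were then read by RT-PCR with capillary electrophoresis, and this background-control endpoint was fitted bidirectionally to DMSO.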

[17] = ATG_TCF_b_cat_CIS: Attagene CIS-FACTORIAL HepG2 Assay for human T-Cell-Factor with beta-catenin (TCF/b-cat) (AID 2282965); settings: HepG2 TCF/beta-catenin cis-reporter transcription, actives raise or lower the signal
In short: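 Measured: reporter mRNA in HepG2 transiently transfected with cis-promoter reporter units, 24 h after chemical addition. Fitting was bidirectional, DMSO as negative control.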

[18] = ATG_TAL_CIS: Attagene CIS-FACTORIAL HepG2 Assay for human TAL Basal Promoter (AID 2282966); settings: HepG2 Attagene cis-factorial TAL promoter reporter; actives raise or lower the signal;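 further: background control endpoint measuring basal TAL promoter reporter mRNA not a specific factor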
In short: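 Endogenous transcription-factor activity is sensed in HepG2 cells through transfected cis-promoter reporter constructs. After 24 h dosing, reporter transcripts are quantified by RT-PCR and capillary electrophoresis. Gain or loss of signal is fitted relative to DMSO.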

[19] = ATG_GRE_CIS: Attagene CIS-FACTORIAL HepG2 Assay for human Glucocorticoid Response Elements (GRE) (AID 2282947); settings: HepG2 GRE cis-reporter, Attagene multiplex mRNA; actives raise or lower the signal
In short: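 Multiplexed cis-reporter mRNA induction, HepG2, 24 h post-dose. RT-PCR, FAM-labelled, HpaI-digested amplicons by CE. Bidirectional fit vs DMSO.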

[20] = molecular target: Hypoxia-inducible factor 1-alpha (Homo sapiens) (UniProt Q16665); assay: ATG_HIF1a_CIS: Attagene CIS-FACTORIAL HepG2 Assay for human Hypoxia Inducible Factor 1 (HIF1A) (AID 2282951); settings: HepG2 Attagene cis-factorial HIF1a reporter transcription; actives raise or lower the signal
Hypoxia-inducible factor 1-alpha (Homo sapiens), sequence (Q16665 whole entry, looked up): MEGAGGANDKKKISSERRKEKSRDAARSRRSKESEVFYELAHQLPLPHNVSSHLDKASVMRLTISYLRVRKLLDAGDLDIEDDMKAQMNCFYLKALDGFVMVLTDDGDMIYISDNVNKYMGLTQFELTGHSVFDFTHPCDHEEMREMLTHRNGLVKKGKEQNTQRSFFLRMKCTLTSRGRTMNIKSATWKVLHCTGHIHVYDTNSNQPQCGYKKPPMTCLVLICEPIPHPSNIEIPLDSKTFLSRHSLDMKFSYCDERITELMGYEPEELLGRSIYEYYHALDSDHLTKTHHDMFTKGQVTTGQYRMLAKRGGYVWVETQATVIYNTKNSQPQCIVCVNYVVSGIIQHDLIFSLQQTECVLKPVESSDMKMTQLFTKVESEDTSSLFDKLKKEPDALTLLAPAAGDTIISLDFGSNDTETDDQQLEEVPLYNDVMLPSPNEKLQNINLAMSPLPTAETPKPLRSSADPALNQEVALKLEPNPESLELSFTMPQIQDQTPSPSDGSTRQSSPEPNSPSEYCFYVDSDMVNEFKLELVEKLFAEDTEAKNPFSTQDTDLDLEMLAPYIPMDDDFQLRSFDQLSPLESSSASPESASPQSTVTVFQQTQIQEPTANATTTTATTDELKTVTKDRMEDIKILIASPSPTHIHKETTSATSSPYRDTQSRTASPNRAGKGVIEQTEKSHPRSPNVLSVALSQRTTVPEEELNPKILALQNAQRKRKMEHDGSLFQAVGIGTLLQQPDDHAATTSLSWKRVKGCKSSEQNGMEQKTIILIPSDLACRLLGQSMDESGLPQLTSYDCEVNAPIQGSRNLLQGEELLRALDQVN
In short: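 HepG2 cells transiently transfected with multiplexed cis-promoter reporter units; reporter mRNA read 24 h after dosing by RT-PCR, 6-FAM primer-extension labelling, HpaI digestion and capillary electrophoresis. Bidirectional fit versus DMSO baseline.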

In the case of O=C(O)c1cccc(N(Cc2cccnc2)c2ccc(OC(F)F)c(OC(F)F)c2)c1, the outcome [1] is reported as “inactive”, the outcome [2] is reported as “inactive” and the outcome [3] is reported as “inactive”. For the same compound, the outcome [4] was “inactive”, the outcome [5] was “inactive” and the outcome [6] was “inactive”. The outcome [7] was “inactive”, the outcome [8] was “inactive” and the AC50 [9] was 26.2 µM (active). For the same compound, the AC50 [10] was 25.1 µM (active), the outcome [11] was “inactive” and the outcome [12] was “inactive”. For the same compound, the outcome [13] was “inactive”, the outcome [14] was “inactive” and the outcome [15] was “inactive”. For the same compound, the outcome [16] was “inactive”, the AC50 [17] was 100 µM (active) and the outcome [18] was “inactive”.
In the case of CC(=O)OC[C@H]1O[C@@](COC(C)=O)(O[C@H]2O[C@H](COC(C)=O)[C@@H](OC(C)=O)[C@H](OC(C)=O)[C@H]2OC(C)=O)[C@@H](OC(C)=O)[C@@H]1OC(C)=O, the outcome [19] is reported as “inactive”, the outcome [1] is reported as “inactive” and the outcome [2] is reported as “inactive”. The outcome [3] was “inactive”, the outcome [5] was “inactive” and the outcome [6] was “inactive”. For the same compound, the outcome [8] was “inactive”, the AC50 [9] was 20.1 µM (active) and the outcome [11] was “inactive”. The outcome [13] was “inactive”, the outcome [14] was “inactive” and the outcome [15] was “inactive”. For the same compound, the outcome [16] was “inactive”, the outcome [17] was “inactive” and the outcome [18] was “inactive”.
For O=C1CCCCCN1, the outcome [1] was “inactive”, the outcome [2] was “inactive” and the outcome [3] was “inactive”. For the same compound, the outcome [20] was “inactive”, the outcome [5] was “inactive” and the outcome [6] was “inactive”. The outcome [7] was “inactive”, the outcome [8] was “inactive” and the outcome [9] was “inactive”. The outcome [10] was “inactive”, the outcome [11] was “inactive” and the outcome [13] was “inactive”. For the same compound, the outcome [14] was “inactive”, the outcome [15] was “inactive” and the outcome [16] was “inactive”. For the same compound, the outcome [17] was “inactive” and the outcome [18] was “inactive”.
